# Screens from PubChem BioAssay.
# In the library only some 1.6% were active in any assay of this set; here they are far more common.
# IkB signaling: IkB Signaling | ABC-DLBCL IkBa-CBG/CBR dual luciferase ratio, 4 h; response scale: scaled: untreated 0%, proteasome inhibitor 100% | actives 0.04% (n = 110,000) | Potency, µM (titrated, usually from 57.1 µM), inactives show at the highest dose IkBa stabilization activation; active means well fitted curve in the direction sought with a large enough effect in the signal ratio, not every such curve was filed as active; inconclusive means small, poorly fitted or top-dose-only effect, or a change in a side signal; the % refers to the signal ratio;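 further: the direction sought is a rising ratio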
#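 Luminescence ratio of IκBα-fused green versus native red beetle luciferase in OCI-Ly3 cells, 4 h post-doxycycline with compound; red signal alone, scaled from basal (0%) to zero light (-100%), flagged nonspecific or cytotoxic effects.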
# p53ts 32C tox: qHTS Screen for Compounds that Selectively Target Cancer Cells with p53 Mutations: Cytotoxicity of p53ts Cells at the Permissive Temperature; H1299-p53A138V at 32C, ATP luminescence viability, 24 h; Potency, µM (titrated, usually from 46.1 µM), for the others: top-dose activity change, negative = cytotoxicity, most hits filed as cytotoxic; actives 0.93% (n = 130,000);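 further: 0% = DMSO and -100% = full killing by reference compound; nearly all actives have a fitted effect of over 55% in size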
#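 ATP-content luminescence (ATPlite) read-out after 24 h compound exposure at 32C in H1299-p53A138V cells (600/well). Tested up to 46 uM. Normalized to DMSO (0%) and 100 uM tamoxifen (100% killing); Hill-fit AC50.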
# p53ts 39C kill: qHTS Screen for Compounds that Selectively Target Cancer Cells with p53 Mutations: Cytotoxicity of p53ts Cells at the Nonpermissive Temperature; H1299-p53A138V viability at 39C, ATP luminescence, 24 h; AID 902, 2007; actives 1.5% (n = 130,000); Potency, µM (highest dose often 46.1 µM), inactives show at the top dose activity change, negative = cell killing, most hits filed as cytotoxic; further: on the % scale 0 is the no-effect control and ±100 the full control effect; nearly all actives have a fitted effect of over 55% in size
# Imprint erasure: qHTS Assay for Compounds that Induce Erasure of Genomic Imprints; actives 0.02% (n = 110,000); Potency, µM (doses to about 60.7 µM), for inactives: at the top dose activity change, positive = activation, most hits filed as activators; AID 1948, 2009; mouse ES Peg3-LacZ reporter, beta-gal luminescence, 40 h
#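 Readout: BetaGlo luminescence (5 min, room temp) for LacZ from the normally silent maternal Peg3 allele in female Peg3LacZ-Neo ES cells. Cells 300/well, 40 h, 37C, 5% CO2. Data normalized per plate to negative controls.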
# The depositor's hits bear a star; ? = inconclusive; nt = no result shown; ! = not confirmed by another sample; [ ] = dose if it differs, or a comment. Unless noted, the call rests on the fitted dose curve; in most records, active means well fitted curve in the direction sought with a large enough effect; inconclusive means small, poorly fitted or top-dose-only effect, or another doubt; inactive means no such curve, though single readings can be large; an effect the other way counts as inactive or inconclusive. Potency means the concentration at half of the fitted maximal effect.
SMILES,IkB signaling,p53ts 32C tox,p53ts 39C kill,Imprint erasure
CCOc1ccc(C(=O)Nc2cc(C)on2)cc1,-1%,2.5µM*,3.2µM*,-81%
COC(=O)[C@H]1[C@@H]2C[C@H]3c4[nH]c5ccccc5c4CCN3C[C@@H]2CC[C@@H]1O,0%[11.4 µM],nt,nt,nt
C[N+]1(C)CCc2cc(O)c(O)cc2[C@H]1Cc1ccc(O)c(O)c1,1%[11.4 µM],-5%[9.22 µM],-3%[9.22 µM],-10%[10.9 µM]
CN(C)CCNC(=O)C1CCN(Cc2cc3ccccc3n2Cc2ccccc2)CC1,-2%,?,13µM*,-9%[10.9 µM]
Cc1ccccc1CCNC(=O)c1ccc2c(c1)nc1n2CCOC1,-1%,7.9µM*,6.3µM*,-15%[10.9 µM]
O=C(Cn1ncc2c(=O)oc3ccccc3c21)Nc1cc(F)ccc1F,2%,3%,6.3µM*,?
COc1ccc(-c2cc3nc4n(c(=O)c3s2)CCC4)cc1,3%,5µM*,5µM*,-89%
O=C(NCc1cccnc1)C(=O)NCC(c1cccnc1)N1CCN(c2ccc(F)cc2)CC1 (stereo not drawn),?,37%,?,-8%[10.9 µM]
CCNc1c(NC(=O)c2ccccc2OCC)c(=O)oc2ccccc12,?,14%,-20%,-8%[10.9 µM]
Cc1ccc(S(=O)(=O)C(CNC(=O)C(=O)NCc2ccccc2C)c2cccs2)cc1 (stereo not drawn),?,3%,1%,9%[10.9 µM]
NCCNc1ncnc2ccc(Cl)cc12,-1%[11.4 µM],6%[9.22 µM],-1%[9.22 µM],-14%[10.9 µM]
Clc1ccccc1-c1ccc2ncnc(N3CCNCC3)c2c1,-1%[11.4 µM],28%,5%,10µM*
Cc1c(C(=O)Nc2cccc(C(F)(F)F)c2)oc2ccc3c(c12)C(=O)CC(C)(C)O3,-1%,-29%,16µM*,-14%[10.9 µM]
O=C(Nc1ccc(-c2nc3ccccc3o2)cc1)C1CCCO1 (stereo not drawn),?,16µM*,10µM*,nt
COc1ccc2c(c1)Cc1sc(NC(=O)c3cccc(Cl)c3)nc1-2,-2%,?,25µM*,11%[10.9 µM]
COc1ccc(-n2nc(C(=O)NCC(=O)N3CCN(c4ccccn4)CC3)c3ccccc3c2=O)cc1,0%,13µM*,13µM*,-9%
CN1CCN([C@@H]2Cc3ccccc3Sc3ccc(Cl)cc32)CC1,-6%,20µM*,16µM*,nt
Cn1cc(C(=O)c2ccccc2)cc1-c1nc2ccccc2n1C,?,3%,-7%,-13%
Cc1cc(NC(=O)c2ccc(Cl)cc2)no1,4%,7.9µM*,7.9µM*,-44%
CN(C)C(=O)c1ccc(-c2nc(-n3ccnc3)c3ccccc3n2)cc1,0%[11.4 µM],7.9µM*,10µM*,-64%
Cn1cnc2c(=O)oc3ccc(S(=O)(=O)Nc4ccc(F)cc4)cc3c21,5%,-15%,13µM*,13%[10.9 µM]
COc1ccc(NS(=O)(=O)c2ccc3[nH]c4c(c3c2)CCCC4)cc1Cl,nt,6%,nt,nt
COC(=O)c1ccc(OCC(=O)c2ccc(O)cc2O)cc1,?,13µM*,13µM*,-59%
O=C(COc1ccc(Cl)cc1Cl)Nc1ccc(Cl)cn1,7%,5µM*,5µM*,-62%
COc1cccc(-c2nc(NC3CCNCC3)c3ccccc3n2)c1,-2%[11.4 µM],?,16µM*,1%
SMILES,IkB signaling,p53ts 32C tox,p53ts 39C kill,Imprint erasure
COc1ccc2c(c1)c1c(c(=O)n(-c3cccc(C)c3)c(=O)n1CC(=O)Nc1c(C)cc(C)cc1C)n2C,7%,3%,22%,13%[10.9 µM]
Cc1ccc(-c2cc(C(=O)N3CCN(S(=O)(=O)c4ccc(Br)s4)CC3)[nH]n2)c(C)c1,nt,3%,nt,nt
Cc1nc(Nc2nc3ccccc3o2)nc2c1CCC2,13%,13µM*,16µM*,-90%
O=C(CN1CCSc2ccccc21)N1CCN(c2cccc(Cl)c2)CC1,8%,-10%,?,2%[10.9 µM]
CC(C)c1ccc(-c2nnc3n(CCc4ccccc4)c(=O)c4ccccc4n23)cc1,1%,7%,17%,4%[10.9 µM]
O=C(NC1CCCCC1)c1ccc(Cc2nc3ccccc3[nH]2)cc1,nt,-1%,-4%,nt
CC1CCN(c2nncc3ccccc23)CC1,-1%,6%,-6%,-15%
COc1ccc(NC(=O)Cn2c(=O)n(CC(=O)NCCc3ccccc3)c(=O)c3ccccc32)cc1,2%,20%,14%,9%[10.9 µM]
COc1cccc(-n2c(=O)c3sc4ccccc4c3n(CC(=O)Nc3ccccc3OC)c2=O)c1,13%,-12%,10µM*,-8%[10.9 µM]
COc1cc(/C=C/C(=O)N2CCC=CC2=O)cc(OC)c1OC,nt,3.2µM*,?,-35%
Cc1ccccc1-n1c(SCc2ccc(Cl)cc2)nc2[nH]ncc2c1=O,?,27%,-11%,-11%[10.9 µM]
COCc1nn2cc(-c3ccc(C)cc3)nc2s1,15%,10µM*,13µM*,-24%[10.9 µM]
c1ccc(-c2cnc(-c3cccnc3)o2)cc1,4%,-29%,-22%,-37%
CCOC(=O)c1ccc(N2C(=O)c3n[nH]c(-c4cccs4)c3C2c2ccc(CC)cc2)cc1 (stereo not drawn),?,?,10µM*,6%[10.9 µM]
CC1CCCCN1CCNC(=O)c1ccc(Cn2c(SCc3ccccc3)nc3cccnc32)cc1 (stereo not drawn),?,10µM*,10µM*,-14%[10.9 µM]
O=[N+]([O-])c1cccc(/C=N\Nc2ccc3ccccc3n2)c1O,?,2.5µM*,4µM*,-53%[10.9 µM]
CCN1CCC[C@@H]1CNC(=O)c1c(O)c(Cl)cc(Cl)c1OC,7%,-14%,12%,nt
Cc1c(C(=O)Nc2ccc(C(=O)O)cc2)nnn1-c1ccccc1,?,10µM*,?,-57%[10.9 µM]
COc1ccc(CNC(=O)Nc2cccc(C)c2)cc1,1%,-8%,-16%,-39%
CC(C)(C)c1ccc(S(=O)(=O)/C=C\C#N)cc1,?,16µM*,20µM*,-53%
COc1ccc2c(c1)c1c(c(=O)n(CCc3ccccc3)c(=O)n1Cc1ccc(F)cc1)n2C,0%,4%,-21%,?
CCOc1cccc2cc(-c3nc4ccc(C(=O)O)cc4[nH]3)c(=O)oc12,?,?,16µM*,-77%[10.9 µM]
Cc1ccccc1NC(=O)c1cnc2ccccn2c1=O,nt,10µM*,16µM*,nt
c1ccc(-c2ccc(N3CC4(CCNCC4)C3)cc2)cc1,30%[11.4 µM],20µM*,16µM*,nt
Cc1ccc(NC(=O)CC(C)S(=O)(=O)c2ccc3c(c2)NC(=O)CO3)cc1Cl (stereo not drawn),nt,3%,nt,nt
SMILES,IkB signaling,p53ts 32C tox,p53ts 39C kill,Imprint erasure
CCc1ccccc1NC(=O)Cn1nnc2sc3c(c2c1=O)CCC(C(C)(C)C)C3 (stereo not drawn),?,4%,?,-14%[10.9 µM]
Cc1ccc(-c2cc(C(=O)N3CCN(c4ccccc4)CC3)c3ccccc3n2)cc1C,1%,13µM*,10µM*,5%[10.9 µM]
CN(C)c1ccc(C(=O)Nc2nc3c(s2)CCCC3)cc1,?,?,?,-90%
COc1cc(C(=O)Nc2ccc3c(c2)OCCO3)ccc1OC(F)F,?,16µM*,13µM*,-75%
O=C(Nc1ccc2c(c1)OCO2)c1cccs1,1%,?,?,-78%
Cc1ccc(-c2nc3n(n2)Cc2ccccc2-3)cc1,nt,8.9µM*,6.3µM*,nt
